Measured values taken from PubChem BioAssay (EPA / NIEHS).
Some compounds were tested as several samples or in several runs, with calls that do not always agree. The source made the active and inactive calls. Rule for the calls: active = hit-call score of the fitted dose curve at least 0.9, where 1 is the maximum; inactive = score below 0.9.

Assays:
[1] = APR_HepG2_CellLoss_72hr: Apredica 72-hour HepG2 Assay for Cell Loss (AID 2282915); details: high-content imaging
Procedure, shortened: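 Cell number comes from Hoechst 33342-labelled nuclei, imaged at 20x after 3.7% formaldehyde fixation. Dosing was 0.39–200 uM, ten concentrations in duplicate, 0.5% DMSO final, for 72 h. Bidirectional fit relative to DMSO baseline.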

[2] = APR_HepG2_P-H2AX_72hr: Apredica 72-hour HepG2 Assay for H2AX Phosphorylation (AID 2282916); details: imaging, actives raise or lower the signal;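 note: phospho-histone H2A.x immunostain intensity per cell marking DNA damage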
Procedure, shortened: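 Phospho-H2A.x imaging endpoint in HepG2 after 72 hr compound exposure (0.39–200 uM, duplicate wells). Activity derived by bidirectional curve fitting with DMSO as baseline.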

[3] = APR_HepG2_MitoMembPot_72hr: Apredica 72-hour HepG2 Assay for Mitochondrial Membrane Potential (AID 2282917); details: imaging, actives raise or lower the signal
Procedure, shortened: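 Membrane potential read by MitoTracker Red CMXRos (250 nM, 30 min, pre-fixation) fluorescence imaging of HepG2 after 72 hr exposure. Ten concentrations, 0.39–200 uM, duplicate wells, 0.5% DMSO; fitted in both directions against DMSO baseline.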

[4] = APR_HepG2_MicrotubuleCSK_72hr: Apredica 72-hour HepG2 Assay for Microtubule CSK Stabilty (AID 2282919); details: HepG2 microtubule cytoskeleton, high-content imaging, actives raise or lower the signal
Procedure, shortened: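 High-content imaging of alpha-tubulin staining in fixed HepG2 cells after 72 hr treatment with ten concentrations from 0.39 to 200 uM (0.5% DMSO). Fitting was bidirectional against DMSO; taxol served as positive control.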

[5] = APR_HepG2_P-H2AX_24hr: Apredica 24-hour HepG2 Assay for H2AX Phosphorylation (AID 2282920); details: high-content imaging, actives raise or lower the signal
Procedure, shortened: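 Human HepG2 liver cells, treated 24 hr with test chemicals (0.39–200 uM, final DMSO 0.5% v/v), are fixed and co-stained for phospho-H2A.x and c-Jun with Hoechst. Imaged intensity is fitted in both directions against DMSO controls.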

[6] = APR_HepG2_StressKinase_72hr: Apredica 72-hour HepG2 Assay for Stress Kinase (AID 2282921); details: HepG2 stress kinase (phospho-c-Jun) imaging, actives raise or lower the signal
Procedure, shortened: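 Stress kinase signal reflects nuclear phospho-c-Jun staining in fixed, permeabilized cells exposed 72 h to compound at 0.39–200 uM; DMSO-normalized, fitted for increases or decreases.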

[7] = APR_HepG2_StressKinase_24hr: Apredica 24-hour HepG2 Assay for Stress Kinase (AID 2282922); details: HepG2 stress kinase (phospho-c-Jun) imaging, actives raise or lower the signal
Procedure, shortened: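 High-content imaging of phospho-c-Jun immunofluorescence in fixed, permeabilized HepG2 cells after 24 h dosing. Ten concentrations, 0.39 to 200 uM, run in duplicate at 0.5% v/v DMSO; gain or loss of signal versus DMSO.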

[8] = APR_HepG2_p53Act_72hr: Apredica 72-hour HepG2 Assay for p53 Activation (AID 2282923); details: high-content imaging, actives raise or lower the signal;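 note: average cellular p53 protein immunofluorescence intensity in HepG2 cells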
Procedure, shortened: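 Fixed-cell p53 staining (sheep primary, Cy5 secondary) measured by fluorescence imaging following 72 hr treatment at 0.39–200 uM in 0.5% DMSO; DMSO served as negative control and baseline.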

[9] = APR_HepG2_MitoMass_72hr: Apredica 72-hour HepG2 Assay for Mitochondrial Mass (AID 2282924); details: high-content imaging, actives raise or lower the signal;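 note: MitoTracker Red CMXRos stain intensity per cell imaged as mitochondrial mass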
Procedure, shortened: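 Readout is imaged MitoTracker Red (250 nM, 30 min, pre-fixation) signal, fitted bidirectionally against DMSO baseline. Human HepG2 liver cells received compound 0.39–200 uM in duplicate for 72 hr, final DMSO 0.5%.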

[10] = APR_HepG2_NuclearSize_72hr: Apredica 72-hour HepG2 Assay for Nuclear Size (AID 2282925); details: high-content imaging, actives raise or lower the signal
Procedure, shortened: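 Nuclear size was read by high-content imaging of Hoechst 33342 stain after formaldehyde fixation. Compounds ran 72 h on HepG2 at 0.39 to 200 uM, with final DMSO 0.5% v/v. Curves fitted both directions relative to DMSO control.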

[11] = target: CCAAT/enhancer-binding protein beta (Homo sapiens) (UniProt P17676); assay: ATG_C_EBP_CIS: Attagene CIS-FACTORIAL HepG2 Assay for human CCAAT/Enhancer Binding Protein (C/EBP) beta (AID 2282927); details: HepG2 Attagene cis-factorial transcription factor reporter; actives raise or lower the signal
CCAAT/enhancer-binding protein beta (Homo sapiens), sequence (P17676 whole entry, looked up, the tested form may be a part): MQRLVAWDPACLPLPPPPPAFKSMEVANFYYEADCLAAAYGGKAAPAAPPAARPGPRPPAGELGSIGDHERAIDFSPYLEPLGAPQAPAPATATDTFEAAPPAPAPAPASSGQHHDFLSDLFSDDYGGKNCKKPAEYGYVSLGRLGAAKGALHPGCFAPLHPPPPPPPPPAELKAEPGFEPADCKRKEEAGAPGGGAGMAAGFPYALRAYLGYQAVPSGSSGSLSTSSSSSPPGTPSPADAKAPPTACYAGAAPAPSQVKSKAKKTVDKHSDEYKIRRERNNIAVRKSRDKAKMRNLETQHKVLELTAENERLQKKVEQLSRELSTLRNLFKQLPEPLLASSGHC
Procedure, shortened: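 Endogenous C/EBPb-driven reporter transcripts measured in transfected human HepG2 cells at 24 h via RT-PCR and capillary electrophoresis of labelled fragments. Activity fitted in both directions relative to DMSO baseline.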

[12] = ATG_CMV_CIS: Attagene CIS-FACTORIAL HepG2 Assay for human CMV (Internal Marker) (AID 2282928); details: HepG2 CMV promoter reporter, transcription factor profiling; actives raise or lower the signal;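 note: endpoint acts as a background internal control marker rather than a target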
Procedure, shortened: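 24 h chemical treatment, HepG2 with transient multi-reporter transfection; RNA → oligo(dT) RT → PCR → 6-FAM extension → HpaI digest → CE fluorescence. Bidirectional fit, DMSO negative control.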

[13] = ATG_DR4_LXR_CIS: Attagene CIS-FACTORIAL HepG2 Assay for human Liver X Receptor (LXR), DR4 submotif (AID 2282929); details: HepG2 Attagene DR4 cis-reporter, mRNA transcription; actives raise or lower the signal
Procedure, shortened: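 Measures endogenous transcription factor activity via a DR4-driven reporter transcript in human HepG2 cells. Compounds incubated 24 h; mRNA quantified by RT-PCR and capillary electrophoresis, analysed as gain or loss of signal versus DMSO.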

[14] = target: Aryl hydrocarbon receptor (Homo sapiens) (UniProt P35869); assay: ATG_Ahr_CIS: Attagene CIS-FACTORIAL HepG2 Assay for human Aryl Hydrocarbon Receptor (Ahr) (AID 2282930); details: HepG2 AhR cis-factorial reporter transcription; actives raise or lower the signal
Aryl hydrocarbon receptor (Homo sapiens), sequence (P35869 whole entry, looked up): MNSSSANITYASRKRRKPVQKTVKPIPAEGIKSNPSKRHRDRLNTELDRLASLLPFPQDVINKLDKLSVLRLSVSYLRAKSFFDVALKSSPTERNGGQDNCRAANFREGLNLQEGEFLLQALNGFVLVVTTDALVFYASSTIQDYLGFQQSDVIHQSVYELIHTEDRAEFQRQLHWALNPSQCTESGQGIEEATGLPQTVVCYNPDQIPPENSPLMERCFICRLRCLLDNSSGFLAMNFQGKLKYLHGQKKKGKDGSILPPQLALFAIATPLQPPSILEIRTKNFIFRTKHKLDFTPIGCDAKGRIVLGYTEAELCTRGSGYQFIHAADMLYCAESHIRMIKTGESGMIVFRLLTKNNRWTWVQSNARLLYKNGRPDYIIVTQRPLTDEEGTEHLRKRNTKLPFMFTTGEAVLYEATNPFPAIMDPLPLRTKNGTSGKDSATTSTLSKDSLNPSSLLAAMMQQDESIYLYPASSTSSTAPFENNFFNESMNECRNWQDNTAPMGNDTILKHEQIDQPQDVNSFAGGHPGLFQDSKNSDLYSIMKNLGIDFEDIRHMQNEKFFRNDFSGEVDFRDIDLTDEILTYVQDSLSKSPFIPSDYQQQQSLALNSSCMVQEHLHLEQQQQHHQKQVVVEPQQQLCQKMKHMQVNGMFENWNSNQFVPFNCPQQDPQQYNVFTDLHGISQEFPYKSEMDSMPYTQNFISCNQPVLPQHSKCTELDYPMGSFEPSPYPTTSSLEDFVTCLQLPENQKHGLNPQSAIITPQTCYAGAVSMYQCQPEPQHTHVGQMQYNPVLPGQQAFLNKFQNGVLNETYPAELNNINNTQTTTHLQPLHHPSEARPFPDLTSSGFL
Procedure, shortened: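 Reporter mRNA levels, quantified by RT-PCR and fluorescent capillary electrophoresis, reflect endogenous AhR transcriptional activity in HepG2 cells carrying transfected cis-promoter reporter constructs. Readout at 24 h post-dose; gain or loss fitted against DMSO baseline.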

[15] = ATG_AP_1_CIS: Attagene CIS-FACTORIAL HepG2 Assay for human Activator Protein 1 (AP-1) (AID 2282931); details: HepG2 Attagene cis-factorial AP-1 reporter mRNA; actives raise or lower the signal
Procedure, shortened: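 Bidirectional concentration-response fitting against DMSO controls. Underlying signal: reporter mRNA from cis-promoter constructs in transiently transfected HepG2, measured after 24 h by RT-PCR and capillary electrophoresis.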

[16] = ATG_AP_2_CIS: Attagene CIS-FACTORIAL HepG2 Assay for human Activator Protein 2 (AP-2) (AID 2282932); details: HepG2 AP-2 cis-reporter, Attagene transcription factor profiling; actives raise or lower the signal
Procedure, shortened: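 Transiently transfected HepG2 cells are exposed to chemical for 24 h. Reporter transcripts are then measured as fluorescence following RT-PCR and capillary separation, and gain- or loss-of-signal is fitted relative to DMSO.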

[17] = ATG_BRE_CIS: Attagene CIS-FACTORIAL HepG2 Assay for human Bone Morphogenetic Protein (BMP) Response Element (BRE) (AID 2282933); details: HepG2 BMP response element reporter, Attagene transcription factor profiling; actives raise or lower the signal
Procedure, shortened: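 HepG2 cells transiently transfected with multiplexed cis-element reporter units were dosed with chemical for 24 h. Reporter mRNA was measured by RT-PCR with fluorescent labelling, HpaI digestion and capillary electrophoresis; bidirectional fitting relative to DMSO.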

[18] = target: Retinoic acid receptor alpha (Homo sapiens) (UniProt P10276); assay: ATG_DR5_RAR_CIS: Attagene CIS-FACTORIAL HepG2 Assay for human Retinoic Acid Receptor Alpha (RARE), DR5 submotif (AID 2282934); details: HepG2 Attagene cis-factorial RARE DR5 reporter, mRNA; actives raise or lower the signal;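 for AC50: reporter responds to endogenous RAR alpha beta and gamma in HepG2 not RARA alone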
Retinoic acid receptor alpha (Homo sapiens), sequence (P10276 whole entry, looked up): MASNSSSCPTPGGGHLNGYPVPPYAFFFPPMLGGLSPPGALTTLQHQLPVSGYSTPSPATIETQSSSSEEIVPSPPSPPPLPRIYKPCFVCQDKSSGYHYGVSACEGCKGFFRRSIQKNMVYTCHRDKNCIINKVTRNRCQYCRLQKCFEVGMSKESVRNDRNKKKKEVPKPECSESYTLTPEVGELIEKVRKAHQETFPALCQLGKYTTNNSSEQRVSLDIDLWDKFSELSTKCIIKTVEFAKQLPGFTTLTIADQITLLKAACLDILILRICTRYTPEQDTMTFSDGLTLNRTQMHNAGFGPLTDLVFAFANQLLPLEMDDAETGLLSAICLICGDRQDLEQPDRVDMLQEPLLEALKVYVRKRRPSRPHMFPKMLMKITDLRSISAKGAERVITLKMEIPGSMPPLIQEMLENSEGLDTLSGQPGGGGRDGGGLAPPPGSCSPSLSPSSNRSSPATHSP
Procedure, shortened: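 Reporter transcripts from a DR5-regulated unit, measured via RT-PCR plus capillary electrophoresis, reflect endogenous RAR activity in transiently transfected human HepG2 liver cells. Exposure lasted 24 h; gain or loss of signal scored against DMSO.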

[19] = target: Transcription factor E2F1 (Homo sapiens) (UniProt Q01094); assay: ATG_E2F_CIS: Attagene CIS-FACTORIAL HepG2 Assay for human E2F Transcription Factor 1 (AID 2282935); details: HepG2 Attagene cis-reporter, E2F reporter RNA transcripts; actives raise or lower the signal
Transcription factor E2F1 (Homo sapiens), sequence (Q01094 whole entry, looked up): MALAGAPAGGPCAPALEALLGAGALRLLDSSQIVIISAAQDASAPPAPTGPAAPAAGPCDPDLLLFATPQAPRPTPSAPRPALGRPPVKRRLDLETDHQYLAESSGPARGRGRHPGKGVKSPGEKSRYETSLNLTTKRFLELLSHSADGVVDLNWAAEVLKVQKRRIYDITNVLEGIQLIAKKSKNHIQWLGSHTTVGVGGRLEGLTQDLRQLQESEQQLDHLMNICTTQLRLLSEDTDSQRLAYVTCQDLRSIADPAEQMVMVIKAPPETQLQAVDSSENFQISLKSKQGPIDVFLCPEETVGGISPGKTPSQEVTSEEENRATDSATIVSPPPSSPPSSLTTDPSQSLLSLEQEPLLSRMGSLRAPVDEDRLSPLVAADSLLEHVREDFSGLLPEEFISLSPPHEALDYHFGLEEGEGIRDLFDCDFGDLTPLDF
Procedure, shortened: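 Fluorescent RT-PCR products, digested with HpaI for 2 h at 37 C, are separated by capillary electrophoresis. Source RNA comes from transfected HepG2 cultures treated for 24 h.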

[20] = ATG_CRE_CIS: Attagene CIS-FACTORIAL HepG2 Assay for human cAMP Responsive Element (CRE) binding protein 3 (AID 2282926); details: HepG2 CRE cis-reporter, Attagene multiplexed mRNA; actives raise or lower the signal
Procedure, shortened: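 Liver-derived HepG2, transfected with a CRE-containing reporter panel, exposed 24 h; transcript levels sized and quantified by capillary electrophoresis of labelled amplicons; signal changes either way referenced to vehicle.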

Measured: AC50

C=C(C)C(=O)[O][Sn]([CH2]CCC)([CH2]CCC)[CH2]CCC
inactive: [3] | [4] | [6] | [7] | [11] | [13] | [14] | [17] | [19]
active: [1] 0.228 µM | [2] 0.0519 µM | [5] 0.159 µM | [8] 0.0408 µM | [9] 0.395 µM | [10] 0.0558 µM | [12] 0.288 µM | [15] 0.451 µM | [16] 0.412 µM | [18] 0.00707 µM

CC(C)(c1ccccc1)c1ccc(O)c(C(C)(C)c2ccccc2)c1
active: [1] 31.2 µM | [5] 69.5 µM | [7] 134 µM | [9] 30.1 µM | [20] 2.2 µM | [12] 14.9 µM | [15] 7.38 µM | [18] 2.85 µM
not listed: [16]
inactive: all other assays above

CCCCCCCCc1ccc(O)cc1
active: [1] 86.7 µM | [3] 34.6 µM | [9] 95 µM | [13] 11.2 µM | [15] 18.7 µM
inactive: [2] | [4] | [5] | [6] | [7] | [8] | [10] | [20] | [11] | [12] | [13] | [14] | [15] | [16] | [17] | [18] | [19]

CCN1CCC2(CC1)COc1cc3c(cc12)N(C(=O)c1ccc(-c2ccc(-c4nnc(C)o4)cc2C)cc1)CC3
active: [1] 9.88 µM | [2] 41.7 µM | [3] 75.1 µM | [5] 28.9 µM | [6] 5.12 µM | [7] 47.9 µM | [8] 59.8 µM | [9] 44.7 µM | [12] 5.81 µM
inactive: all other assays above

Cc1ccccc1N
not listed: [18] | [20]
inactive: all other assays above

c1ccc(N=NNc2ccccc2)cc1
inactive: [20] | [11] | [12] | [16] | [18] | [19]
active: [13] 115 µM | [14] 5.92 µM | [15] 80 µM | [17] 123 µM

C[C@]12CCC(=O)C[C@@H]1CC[C@@H]1[C@@H]2CC[C@]2(C)[C@@H](O)CC[C@@H]12
active: [1] 64.5 µM | [2] 91.2 µM | [12] 52.1 µM | [13] 116 µM | [14] 23.1 µM
inactive: [3] | [4] | [5] | [6] | [7] | [8] | [9] | [10] | [20] | [11] | [12] | [13] | [14] | [15] | [16] | [18] | [19]

ClC1(Cl)C2(Cl)C3(Cl)C4(Cl)C(Cl)(Cl)C5(Cl)C3(Cl)C1(Cl)C5(Cl)C24Cl (configuration not stated)
inactive: all assays above

CCC(C)(C)c1ccc(O)c(C(C)(C)CC)c1
active: [1] 37.4 µM | [5] 39.3 µM | [8] 29.7 µM | [9] 82.5 µM | [12] 11.1 µM | [13] 4.91 µM | [15] 12.8 µM | [18] 5.73 µM
not listed: [16] | [17]
inactive: all other assays above

C1CCC(NC2CCCCC2)CC1
inactive: [20] | [11] | [12] | [13] | [14] | [15] | [16] | [17] | [18] | [19]

COc1ccc(C=O)cc1OC
inactive: [20] | [11] | [12] | [13] | [14] | [15] | [16] | [17] | [18] | [19]

Nc1ncc([N+](=O)[O-])s1
active: [14] 62 µM
inactive: [20] | [11] | [12] | [13] | [15] | [16] | [17] | [18] | [19]

O=[N+]([O-])c1c(Cl)c(Cl)cc(Cl)c1Cl
active: [12] 45.3 µM
inactive: [20] | [11] | [13] | [14] | [15] | [16] | [17] | [18] | [19]

CCC(=O)c1ccccc1
inactive: [20] | [11] | [12] | [13] | [14] | [15] | [16] | [17] | [19]

COc1ccc(OC)c(C=O)c1
inactive: [20] | [11] | [12] | [13] | [14] | [15] | [16] | [17] | [18] | [19]
